# Tg IFNy HTS: T. gondii growth inhibition under IFN-gamma; Toxoplasma gondii growth in IFN-gamma-treated host cells; active compounds read low; activity change, negative = inhibition, % (test concentration not listed); hit rate 3.8% among 69,000; in the data active = activity change below about -70%, passing the limit was not always enough;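 note: host cells are HeLa cells infected with Toxoplasma gondii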
# An asterisk follows results filed as active; i = inactive; ! = a repeat was not active. This is one part of a sample in which hits are shown more often than they occur.
SMILES,Tg IFNy HTS
CCn1c2c(ccc1=O)CC(NCc1cccc(C#N)c1)CC2 (stereo not given),67.8
O=C(c1csc(-c2ccc(N3CCCC3)nc2)n1)N1CCC2(CC1)OCCO2,41.1
Cc1cc(CNC(=O)c2cc3ccccc3s2)c2ccccc2n1,12.2
CCCCc1cc(C)c2[nH]c(=O)cc(C)c2c1,-87.9*
O=C(Nc1cccc(Cl)c1)c1c(O)c2cccnc2n(-c2cccc(F)c2)c1=O,-32.3
CNC(=O)c1cc(Oc2ccc(NC(=O)Nc3ccc(Cl)c(C(F)(F)F)c3)cc2)ccn1,-79.5*
CCCN1CCC2(CC1)NC(=O)N(C1CCN(S(=O)(=O)c3ccc(C)c(C)c3)C1)C2=O (stereo not given),3.5
Cc1csc(-c2cc(S(=O)(=O)N3CCC(Cc4ccccc4)CC3)c(C)s2)n1,3.7
CNC1(c2ccc(OC)cc2)Oc2ccccc2C(C#Cc2ccccc2)=C1C (stereo not given),-106.6*
Cc1ccc2[nH]nc(C(=O)N3CCCC3c3ccc(Cc4ccccc4F)cn3)c2c1 (stereo not given),-105.2*
CN1CCN(c2ncccc2CNC(=O)c2ccc3cccnc3n2)CC1,6.5
CC(Cc1cccnc1)Nc1nccc(-c2cnn(-c3ccccc3F)c2)n1 (stereo not given),-71.7*
COc1ccc(S(=O)(=O)N(C)C[C@H]2Oc3c(cccc3N(C)C)C(=O)N([C@@H](C)CO)C[C@@H]2C)cc1,-16.5
CCN1c2ccc(C)cc2C(=O)NC12CCN(C(=O)c1cccc(OC)c1)CC2,97.1
O=C1CC(C(=O)N(C2CCCC2)C(C(=O)NC2CCCC2)c2ccccn2)CS1 (stereo not given),-38.2
Clc1ccc(/C=C2\CCCC3C2=NNC3c2ccc(Cl)cc2)cc1 (stereo not given),-92.3*
CN1CCN(c2cc(-c3cccnc3)nc3ccccc23)CC1,-15.5
COc1ccc(C2CCCCCN2S(=O)(=O)c2cn(C)cn2)cc1 (stereo not given),-2.9
O=C(Nc1cc(-c2ccccn2)no1)c1cccc2[nH]ccc12,273.0
Cc1ccc2c(c1)c1c3n2CCN=C3CCC1,-20.9
Cc1cc(C)c2cc(CNC3CCCC3)c(Cl)nc2c1,20.3
COc1ccccc1CNC(=O)CN1CCC(O)(c2ccccc2C)C1 (stereo not given),4.1
Cc1nc(-c2cccc(F)c2)sc1CCNC(=O)C(=O)Nc1ccc2c(c1)OCCO2,-33.6
Cc1nc2cc(Cl)c(NC(=O)c3ccccc3)cc2c(=O)n1Cc1ccccc1,-16.8
C=CC(=O)N1CCC[C@@H](n2nc(-c3ccc(Oc4ccccc4)cc3)c3c(N)ncnc32)C1,-79.0*
SMILES,Tg IFNy HTS
Cc1nc(-c2cccs2)sc1-c1ccnn1C(=O)NC(C)C,98.0
O=C1Cc2c([nH]c3ccc(Br)cc23)-c2ccccc2N1,2.7
COc1ccccc1C(=O)N1CCC2(CC1)Nc1ccc(Cl)cc1-n1cccc12,61.9
CCCCNc1nc(C(=O)OCC)nc2ccccc12,0.6
Cc1oc(C2CCN(C(=O)Cc3ccccc3F)CC2)nc1C(=O)N1CCCC1,-41.5
C[C@@H]1CCCCO[C@@H](CN(C)S(=O)(=O)c2ccc(Cl)cc2)[C@@H](C)CN([C@@H](C)CO)C(=O)c2cc(NC(=O)Nc3ccc(C(F)(F)F)cc3)ccc2O1,176.0
Cc1ncsc1CCN(C)Cc1ccccn1,-0.3
COc1ccc([C@@H]2CC(=O)c3c(O)cc(O)cc3O2)cc1O,-76.9*!
Cc1ccc(-c2nc3c(s2)CN(C(=O)Nc2cc(C)ccc2C)CC3)cc1,-34.8
C=CCc1c(C)nc(SC)nc1Nc1ccc(C(=O)O)cc1,-6.9
CC(NC(=O)c1nc(Nc2ccc(F)cc2)c2ccccc2n1)c1ccccc1 (stereo not given),-8.1
CCc1nccc(-c2c(-c3ccccc3)ncn2CCN2CCOCC2)n1,-80.1*
COc1cc(NC(=O)Cn2ncc3c(N4CCC(C)CC4)ncnc32)cc(OC)c1,-21.3
O=C(Nc1ccccc1)c1c(O)c2cccnc2n(-c2cccc(F)c2)c1=O,49.1
CCc1cnc(N2CCC3(CC2)COc2ccccc2S(=O)(=O)N(CCOC)C3)nc1,-9.6
Cc1ccc2c(c1)C(=O)CC1(CCN(CC(=O)Nc3nc4c(s3)CCCC4)CC1)O2,-48.1
O=C(NCCc1csc(-c2ccc(Cl)cc2)n1)c1ccco1,-80.6*
Cc1nc(-c2ccc(F)cc2)sc1CCNC(=O)c1ccc(Cl)cc1,-57.6
CN(CCOc1ccc(CC(Nc2ccccc2C(=O)c2ccccc2)C(=O)O)cc1)c1ccccn1 (stereo not given),7.0
OC(CCCN1CCCCC1)(c1ccccc1)c1ccccc1,0.4
Cn1nc(-c2cccnc2)cc1CN1CCN(C(=O)C2CCCCC2)CC1,0.8
CN1[C@@H]2CC[C@H]1CC(OC(=O)c1c[nH]c3ccccc13)C2 (stereo not given in full),-4.7
CCOC(=O)C1=C(N)Oc2c(oc(CO)cc2=O)C1c1ccc(F)c(F)c1 (stereo not given),-2.8
Cc1oc(-c2ccc(C(=O)NCCN(C)C)cc2)nc1CN1CCc2ccccc21,-111.8*
Cc1ccc(C(=O)NCCc2sc(-c3ccc(Cl)cc3)nc2C)cc1,-81.5*
SMILES,Tg IFNy HTS
COc1ccc(CN(C)C[C@H]2Oc3ccc(NC(=O)Nc4ccc5c(c4)OCO5)cc3CC(=O)N([C@@H](C)CO)C[C@@H]2C)cc1,2.6
COCCC1COC2(CCN(c3ccc(C#N)cc3)CC2)C1 (stereo not given),-47.8
O=C(CN1CCC(Oc2ccc(F)cc2)CC1)Nc1ccnn1C1CCCC1,-57.3
CCc1nc2ccccc2n1CC(=O)Nc1ccc(-n2nc(C)cc2C)c(OC)c1,4.0
Cc1nc(CCNC(=O)[C@H]2CCCN2S(=O)(=O)c2cccc3nsnc23)cs1,-48.4
Cc1cccc(C)c1NC(=O)c1c(O)c2ccccc2n(-c2ccccc2)c1=O,-104.9*
O=C(c1ccc(Br)o1)N1CCC2(CC1)Nc1cc(F)ccc1-n1cccc12,-27.0
Cn1cccc1C(=O)N1CC2(CCN(c3ncccn3)C2)C1,0.2
Cc1ccc(-c2nnc(-c3nc(Nc4cccc(C)c4)c4ccccc4n3)o2)cc1,-34.3
CCOc1cccc(C2c3[nH]c4ccccc4c3CCN2C(=O)c2cccs2)c1 (stereo not given),i
O=C(CN1CCN(Cc2ccc3c(c2)OCO3)CC1)N1c2ccccc2Sc2ccccc21,17.2
CN1C(=O)C2(CCN(S(C)(=O)=O)CC2)C1c1ccccc1 (stereo not given),194.0
O=C(NCc1ccccc1)c1nc2c(s1)CCN(C(=O)c1ccncc1)CC2,-74.4*
Fc1ccc([C@@H]2CCNC[C@H]2COc2ccc3c(c2)OCO3)cc1,-34.9
CC(C)c1ncc(C(=O)N2CCC3(CCCN(C)C3=O)C2)c(=O)[nH]1 (stereo not given),4.7
CNC(=O)c1ccc(-c2ccnc3c2ccn3C)o1,60.8
Cc1nc(C(C)NC(=O)CCc2c[nH]c3ccccc23)n[nH]1 (stereo not given),-7.9
C[C@@H]1CN([C@H](C)CO)C(=O)c2c(c3ccccc3n2C)-c2ccccc2CO[C@@H]1CN(C)C(=O)NC1CCCCC1,-27.3
Cc1ccc(CN2CCC3(CC2)N=C(c2cccc(Cl)c2)C(=O)N3)c(C)c1,4.5
COc1ccc(C(=O)N2C[C@@H]3[C@H](c4ccccc42)[C@H](CO)N3Cc2ccccc2Cl)cc1,-1.1
Cc1noc(C)c1C(=O)NC1CC2(CCNCC2)Oc2ccccc21 (stereo not given),2.9
CCCNC(=O)C[C@H]1CC[C@H]2[C@@H](COC[C@@H](O)CN2Cc2ccncc2)O1,53.4
COCCn1ccnc1C1CC(=O)Nc2cc(O)c(C)cc21 (stereo not given),-1.4
Cc1cc(OC(C(=O)O)c2ccccc2)c2c(C)c(Cc3ccccc3)c(=O)oc2c1 (stereo not given),8.5
